Source: PubChem BioAssay (EPA / NIEHS)
Inconclusive results are not listed. Calls of active or inactive are those of the source. Rule for the calls: active = hit-call score of the fitted dose curve at least 0.9, where 1 is the maximum; inconclusive = response in the unintended direction; inactive = score below 0.9.

Read-out: Cytochrome P450 2C19 (Homo sapiens) (UniProt P33261)
Assay: CLD_CYP2C19_48hr: CellzDirect (CLD) Gene Expression Assay for xenobiotic metabolism (CYP2C19) at 48 hours (AID 2283700);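 note: fitted upward so actives raise CYP2C19 mRNA above the 0.2% DMSO vehicle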
Procedure: CLD_48hr is a cell-based, multiplexed-readout assay that uses hepatocyte, a human liver primary cell, with measurements taken at 48 hours after chemical dosing in a 96-well plate.CLD_CYP2C19_48hr is one of 16 assay component(s) measured or calculated from the CLD_48hr assay. It is designed to make measurements of mRNA induction, a form of inducible reporter, as detected with chemiluminescence signals by Quantitative Nuclease Protection Assay (qNPA) technology.Data from the assay component CLD_CYP2C19_48hr was analyzed at the endpoint, CLD_CYP2C19_48hr, in the positive analysis fitting direction relative to DMSO as the negative control and baseline of activity. Using a type of inducible reporter, gain-of-signal activity can be used to understand changes in the reporter gene as they relate to the gene CYP2C19. Furthermore, this assay endpoint can be referred to as a primary readout. To generalize the intended target to other relatable targets, this assay endpoint is annotated to the cyp intended target family, where subfamily is xenobiotic metabolism.
Human hepatocyte cultures were treated daily for two consecutive days with fresh dosing solutions containing appropriate concentrations of the 320 ToxCast chemicals (chemical identities were blinded to CellzDirect and other ToxCast collaborators), vehicle control (0.2% DMSO), and positive control inducers as summarized in Table 1. Due to the large number of treatment groups and chemicals examined, the ToxCast chemicals were divided into two groups (spanning two independent cultures of hepatocytes from separate donor preparations (Hu778: ToxCast plates 1 and 2; Hu776: ToxCast plates 3 and 4). Each preparation of human hepatocyte cultures was treated with respective vehicle control, medium only control, set of six positive controls/reference chemicals for the five hepatic receptor pathways, and a subset of eight of the ToxCast chemicals (indoxacarb, pyrithiobac-sodium, norflurazon, cyhalofop-butyl, methomyl, thiram, acetochlor, and propiconazole). These replicate data, coupled with internal replicates designed within the blinded ToxCast chemical library, provided additional data to evaluate interindividual differences between hepatocyte preparations and their potential impact on chemical profiles.Cell morphology and integrity were evaluated using phase-contrast microscopy as an indicator of hepatocyte cell health (Tyson & Green, 1987). Cultures for each treatment group (i.e., media, vehicle [0.2% DMSO], positive control inducers [multiple concentrations], and the ToxCast chemicals [multiple concentrations]) were observed and cell morphology was assessed relative to vehicle control cultures at each harvest time point (0, 6, 24, or 48 h). […] Images were evaluated at the conclusion of the study to assess changes in cell integrity and account for the effects of chemical exposure on uncharacteristic changes in concentration-dependent gene expression profiles. The results from these determinations of apparent cytotoxicity were annotated (yes/no) alongside the corresponding qNPA data for reference.At the conclusion of each treatment period, hepatocyte cultures (96-well) were washed with 1 volume of HBSS, lysed by addition of 25 ul ArrayPlate lysis buffer (HTG, Tucson, AZ), and 70 ul/well of Denaturation Oil, denatured by incubation at 95C for 10 min, and frozen at approximately -70C until analysis by nuclease protection assay (qNPA) (Roberts et al., 2007). For qNPA analysis, cell lysates were thawed at 50C for approximately 30 min, qNPA probes were added, and samples were incubated at 95C for 10 min to begin the detection process by denaturing the target RNA, dissociating the duplexes and secondary structure hybridization. At the conclusion of the hybridization period, S1 nuclease reagent was added to each sample to digest all nonprotected nucleotides at 50C for 60-90 min. […]

Sequence of Cytochrome P450 2C19 (Homo sapiens) (P33261 whole entry, looked up): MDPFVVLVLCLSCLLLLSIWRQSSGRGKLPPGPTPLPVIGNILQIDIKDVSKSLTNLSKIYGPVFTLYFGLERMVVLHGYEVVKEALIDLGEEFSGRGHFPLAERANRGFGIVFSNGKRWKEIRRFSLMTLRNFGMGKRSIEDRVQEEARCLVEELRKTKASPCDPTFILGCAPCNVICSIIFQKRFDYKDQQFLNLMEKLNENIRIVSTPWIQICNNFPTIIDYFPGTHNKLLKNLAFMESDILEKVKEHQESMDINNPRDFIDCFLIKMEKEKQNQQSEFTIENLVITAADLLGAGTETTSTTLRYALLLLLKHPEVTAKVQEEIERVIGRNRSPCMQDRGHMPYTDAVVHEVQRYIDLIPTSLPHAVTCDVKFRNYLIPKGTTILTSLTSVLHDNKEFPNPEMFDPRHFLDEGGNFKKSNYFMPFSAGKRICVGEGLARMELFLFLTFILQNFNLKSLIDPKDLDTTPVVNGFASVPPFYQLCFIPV

Compound	outcome
Oc1cc(Cl)ccc1Oc1ccc(Cl)cc1Cl	inactive
CCC(C)Nc1c([N+](=O)[O-])cc(C(C)(C)C)cc1[N+](=O)[O-] (stereo not drawn)	inactive
CC1(C)C(C=C(Cl)Cl)C1C(=O)OC(C#N)c1ccc(F)c(Oc2ccccc2)c1 (stereo not drawn)	inactive
Cc1cc(C)nc(NC(=O)NS(=O)(=O)c2ccccc2C(=O)OC2COC2)n1	inactive
C[C@H]1[C@H](c2ccc(Cl)cc2)SC(=O)N1C(=O)NC1CCCCC1	inactive
COP(=O)(OC)OC=C(Cl)Cl	inactive
O=C(O)COc1ccc(Cl)cc1Cl	inactive
N#CN	inactive
Cc1[nH]c(=O)n(C(C)(C)C)c(=O)c1Cl	inactive
CNC(=O)CSP(=S)(OC)OC	inactive
CC(C)(C)C(O)C(Oc1ccc(Cl)cc1)n1cncn1 (stereo not drawn)	inactive
N#Cc1c(Cl)c(Cl)c(Cl)c(C#N)c1Cl	inactive
CCN(CC)C(=O)SCc1ccc(Cl)cc1	inactive
O=C(O)CCCOc1ccc(Cl)cc1Cl	inactive
CC[C@H](C)[C@H]1O[C@]2(C=C[C@@H]1C)C[C@@H]1C[C@@H](C/C=C(\C)[C@@H](O[C@H]3C[C@H](OC)[C@@H](O[C@H]4C[C@H](OC)[C@@H](O)[C@H](C)O4)[C@H](C)O3)[C@@H](C)/C=C/C=C3\CO[C@@H]4[C@H](O)C(C)=C[C@@H](C(=O)O1)[C@]34O)O2 (tested in a mixture with another compound)	inactive
O=C(NC(=O)c1c(F)cccc1F)Nc1ccc(OC(F)(F)C(F)OC(F)(F)F)c(Cl)c1 (stereo not drawn)	inactive
CC(C)OC(=O)Nc1cccc(Cl)c1	inactive
COC(=O)c1ccccc1S(=O)(=O)NC(=O)Nc1nc(C)nc(OC)n1	inactive
COC(=O)c1ccccc1CS(=O)(=O)NC(=O)Nc1nc(OC)cc(OC)n1	inactive
OCCOc1ccccc1	inactive
C#CCN1C(=O)COc2cc(F)c(N3C(=O)C4=C(CCCC4)C3=O)cc21	inactive
CNC(=O)Oc1ccccc1OC(C)C	inactive
O=C(O)C(F)(F)C(F)(F)C(F)(F)C(F)(F)C(F)(F)C(F)(F)C(F)(F)F	inactive
Oc1ccc(Cl)cc1Cc1ccccc1	inactive
O=C1c2ccccc2C(=O)N1SC(Cl)(Cl)Cl	inactive
O=S1OCC2C(CO1)C1(Cl)C(Cl)=C(Cl)C2(Cl)C1(Cl)Cl (stereo not drawn)	inactive
O=C(Nc1ccccc1)Nc1cnns1	inactive
CNC(=O)/C=C(\C)OP(=O)(OC)OC	inactive
